D3 antag = qHTS of D3 Dopamine Receptor Antagonist: qHTS; hit rate 2.5% among 360,000; D(3) dopamine receptor (Homo sapiens), P35462; D3R cells, DiscoveRx beta-arrestin luminescence, antagonist mode; hits give low values; max response, negative = inhibition, %; in the data active = max response below about -50%; inconclusive = no clear call, values can overlap the other calls; also: % is scaled to controls: 0 for no effect and ±100 for the full control effect
Target sequence (P35462 whole entry, looked up): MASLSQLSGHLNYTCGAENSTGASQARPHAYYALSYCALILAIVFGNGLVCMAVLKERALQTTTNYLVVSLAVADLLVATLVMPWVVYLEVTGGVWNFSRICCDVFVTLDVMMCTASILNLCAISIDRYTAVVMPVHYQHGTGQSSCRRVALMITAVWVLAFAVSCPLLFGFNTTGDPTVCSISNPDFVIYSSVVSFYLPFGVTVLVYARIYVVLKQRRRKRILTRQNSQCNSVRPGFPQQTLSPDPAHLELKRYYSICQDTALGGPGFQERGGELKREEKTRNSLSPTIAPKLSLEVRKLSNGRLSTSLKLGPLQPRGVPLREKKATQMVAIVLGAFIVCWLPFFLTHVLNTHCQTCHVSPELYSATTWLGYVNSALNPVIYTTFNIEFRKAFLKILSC
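Cells expressing the human receptor were seeded at 1500 cells/well, incubated overnight at 37 degrees C in 5% CO2, then exposed to library compounds with dopamine controls for 90 minutes at 37 degrees C before luminescent detection.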
GRP78 ERSR act = qHTS for Inducers of the Endoplasmic Reticulum Stress Response (ERSR) in Human Glioma: qHTS; AID 602332, 2012; U87-MG GRP78 promoter luciferase reporter, 16 h; Potency, µM, inactives show at the highest dose activation, usual class: activators; hit rate 0.02% among 420,000; also: potency is read from the fitted curve at half-maximal effect; series mostly up to about 76 µM; % of control where 0% means no effect; nearly all actives have a fitted effect of over 35% in size
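Stably transfected U87-MG human glioma cells carrying a GRP78-based luminescent sensor were seeded at 1000 cells/well, pin-dosed with compounds and incubated 16 h. Luciferase reagent was then added, and end-point luminescence was read after 10 min at room temperature.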
Nrf2 activator = qHTS of Nrf2 Activators; hit rate 0.31% among 410,000; AID 624171, 2012; Potency, µM (top dose mostly 46.1 µM), without a hit: at the top dose activation, most hits filed as activators; AREc32 ARE-luciferase reporter (MCF7-derived line), luminescence, 24 h; also: potency is read from the fitted curve at half-maximal effect; % of control where 0% means no effect; nearly all actives have a fitted effect of over 65% in size
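ARE-driven firefly luciferase activity in AREc32 cells measured after a 24 hr compound exposure at 37 deg C, using Steady-Glo reagent and a 30 min room-temperature hold.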
D3 ag = qHTS of D3 Dopamine Receptor Agonist: qHTS | D(3) dopamine receptor (Homo sapiens), P35462 | D3R DiscoveRx beta-arrestin cells, luminescence, 90 min | max activation, % | hit rate 0.58% among 410,000 | AID 652048, 2013; in the data active = max activation above about 30%; also: 0% is about no effect
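Agonist mode: compounds and dopamine controls were applied to plated cells for 90 min at 37 degrees C after an overnight attachment at 1500 cells/well. Luminescent read-out followed 30 - 60 minutes at room temperature with DiscoveRx detection reagent.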
* = called active by the depositor; ? = inconclusive; . = no result shown; ! = a repeat was not active; [ ] = remark or other dose. Shown are actives, neighbours in structure and some others; about 3% of the full set was active somewhere. Unless noted, calls follow the shape of the dose curve; as a rule, active = well fitted curve in the direction sought with a large enough effect; inconclusive = small, poorly fitted or top-dose-only effect, or another doubt; inactive = no such curve, though single readings can be large; an effect the other way counts as inactive or inconclusive.

SMILES | D3 antag | GRP78 ERSR act | Nrf2 activator | D3 ag
CCC1CN(CC(=O)NCc2ccc3c(c2)OCO3)Cc2ccc(Cl)cc2O1 (configuration not stated) | . | -4% | . | .
COc1ccc(OCC(=O)N2CCC(Cc3ccccc3)CC2)cc1 | 10 | -1% | 0% | 32*
O=C(NC1CC1)c1ccc(Cn2c(SCc3cccc(F)c3)nc3cccnc32)cc1 | . | -2% | 0% | -7
O=C(NCc1ccccc1Cl)c1ccc(Cn2c(=O)c3cccn3c3cccnc32)cc1 | . | -4% | 4% | -6
COc1ccc(-c2noc(CN(C)CCC3CCCCO3)n2)cc1 (configuration not stated) | 10 | 1% | 0% | 35*
O=C(CN1CCC(n2nnc3ccccc32)CC1)Nc1ccc2c(c1)CCC2 | -65* | -2% | 4% | -7
CCCCCCC[n+]1ccc(/C=C/c2c[nH]c3ccccc23)c2ccccc21 | . | -12% | . | .
Cc1cccc(C(=O)NC(=S)NNC(=O)c2ccc(Cl)cc2)c1 | 8 | 35µM* | 0%[9.22 µM] | 3
O=S(=O)(Nc1ccccc1)c1ccc(NS(=O)(=O)c2c(F)cccc2F)cc1 | 6 | -3% | -1% | 41*
CCOC(=O)[C@@H]1[C@H]2COc3cc(OC)ccc3[C@@H]2N2C(=O)N(c3ccc(C(F)(F)F)cc3)C(=O)[C@]12C | 5 | -1% | -1% | 46*
Cc1ccc2nc(NC(=S)NC(=O)c3ccco3)sc2c1 | -13 | -3% | ? | -6
COC(=O)c1[nH]c2cc(OC)ccc2c1NC(=O)CCN1CCN(c2cccc(C)c2C)CC1 | -80* | -6% | 21% | -3
C=CCn1c2ccccc2c(=O)c2cc(C#Cc3cc(OC)cc(OC)c3)ccc21 | 51 | -2% | 3% | 50*
O=C(Nc1ccccc1)c1cc2ccccc2c(=O)s1 | 50 | 5% | 10µM* | -14
CC1=NN(c2ccccc2)C(=O)/C1=C/C=C/c1ccccc1 | -25 | -1% | 11µM* | -3
CN(C)CC/C=C1/c2ccccc2CSc2ccccc21 | . | . | . | -21
CC1CCN(C(=O)COC(=O)c2n[nH]c3ccccc23)CC1 | -54* | -7% | 0% | -12
COc1ccc(OCC(O)CN2CCCCCC2)cc1 (configuration not stated) | -54* | -3% | 0% | -15
Cc1ccc(Nc2c(-c3ccccn3)nc3cccc(C)n23)cc1 | -82* | -10% | 3% | -27
COC(=O)c1sc(-c2cccs2)cc1NC(=O)/C=C/C(=O)O | -10 | 7% | 16µM* | 4
Cn1nnnc1Sc1ncnc2scc(-c3cccc4ccccc34)c12 | . | -1% | 7.1µM* | .
CC(NS(=O)(=O)c1ccccc1[N+](=O)[O-])c1ccccn1 (configuration not stated) | . | -3% | . | .
C[C@@]12CCC3[C@@](CCC4[C@@]3(C)CCC[C@@]4(C)C(=O)N3CCOCC3)(CC1=O)C2 (some centres not stated) | 5 | -6% | -1% | 31*
COc1ccc(-c2nc(NC(=O)c3cc(C(C)(C)C)nn3C)sc2C)cc1 | 11 | 1% | 0% | 40*
COc1ccc(C(=O)NCc2nc(-c3cccc(NC(=O)c4ccc(C)s4)c3)oc2C)cc1 | . | -5% | . | .
SMILES | D3 antag | GRP78 ERSR act | Nrf2 activator | D3 ag
Cc1ccc2c(CC(=O)N(Cc3ccc(N(C)C)cc3)Cc3ccco3)coc2c1C | . | -4% | 4% | 8
O=C(OCc1ccccc1)N1CCN(/[N+]([O-])=N/Oc2ccc([N+](=O)[O-])cc2[N+](=O)[O-])CC1 | . | -11% | . | .
CN(C)c1c(Cl)cc(/C=C2\C=Cc3ccccc32)cc1Cl | . | 0% | . | .
COc1ccc(CN2CCN(C(=O)c3cccs3)CC2)cc1 | -58* | -2% | 0% | -13
CCCCCCCCOC(=O)c1cc([N+](=O)[O-])c(Sc2ncnc3nc[nH]c23)c([N+](=O)[O-])c1 | -55* | -14% | 21% | -12
CC(=O)Nc1ccc(C(=O)N2CCCC(n3cc(C(=O)NCC(C)C)nn3)C2)cc1 (configuration not stated) | . | 0% | . | .
Cc1ccc2cc3cc(C(=O)NCCCN4CCCCCC4)oc3nc2c1 | -75* | 3% | 2% | -11
NCCCNCCCCNC(=O)C(O)NC(=O)CCCCCCN=C(N)N (configuration not stated) | . | -5% | . | -2
CCN(CC)CCNC(=O)c1cnn(-c2ncc3c(n2)-c2ccc(OC)cc2CC3)c1C | . | 5% | . | .
O=C(C[N+]12CCCc3cccc(c31)CCC2)c1ccc(Cl)c2ccccc12 | . | 1% | . | .
CCOc1ccc(-n2ccnc(SCC(=O)NCc3cccc(OC)c3)c2=O)cc1 | -60* | -1% | 3% | -17
N#C/C(=C\c1cc([N+](=O)[O-])c(N2CCOCC2)cc1N1CCOCC1)c1nc2ccccc2[nH]1 | -79* | -4% | 3% | -2
COc1ccccc1C1CCN(Cc2ccc(Cl)c(Cl)c2)CC1 | -79* | -4% | 0% | -49
CN(CCCC(=O)O)c1ccc(N=Nc2ccc([N+](=O)[O-])cc2)cc1 | -87* | -7% | 2% | -18
Clc1cccc(C2=NC(c3cccs3)=Nc3ccc(Br)cc3N2)c1 | . | 2% | 8% | -12
COCC(=O)Nc1cc(C(=O)N2CCCOc3c(cccc3OC)C2)c2c(c1)nc(C1CCC1)n2C | . | 0% | . | .
CCc1nc2nc(C)c(NS(=O)(=O)c3ccc(C(C)(C)C)cc3)c(=O)n2[nH]1 | . | -1% | 0% | 7
COc1cc(=O)n2c(c1C(=O)N(C)Cc1nonc1C)CCN(CC1CC=CCC1)CC2 (configuration not stated) | . | -4% | . | .
Clc1ccccc1OCCCCN1CCNCC1 | ? | -1% | 0% | -13
NC1(c2ccc(-c3nc4ccn5c(=O)[nH]nc5c4cc3-c3ccccc3)cc2)CCC1 | . | -11% | . | -19
COc1cccc(-c2cnc3c(NC=O)cc(-c4cccc(C(=O)N(C)C)c4)cn23)c1 | 3 | 4% | 0% | 72*
COc1ccc2c(c1)OC[C@H]1[C@H]2N2C(=O)c3cc(Cl)ccc3NC(=O)[C@@]2(C)[C@H]1c1ccccc1 | ? | -1% | 4% | -12
CCOc1cc(C(=O)Nc2ccc(-c3nc4cc(Cl)ccc4o3)cc2)cc(OCC)c1OCC | . | . | -1% | 6
O=[N+]([O-])c1cc(-c2nc(-c3ccncc3)no2)cc([N+](=O)[O-])c1 | 1 | -1% | 3% | -1
O=C(/C=C/c1ccc(O)cc1)c1cccs1 | . | 4% | . | .
CO[C@H]1C[C@H](O[C@H]2[C@H](C)[C@@H](O[C@@H]3O[C@H](C)C[C@H](N(C)C)[C@H]3O)[C@@H](C)C[C@]3(CO3)C(=O)[C@H](C)[C@@H](O)[C@@H](C)[C@@H](C)OC(=O)[C@@H]2C)O[C@@H](C)[C@@H]1O | . | . | . | 7
